According to PubChem BioAssay AID1159580 (chemical genetic matrix, 2015):
“And” between values parts separate entries of the source, which are not always exact repeats. Equal entries are not always repeated. In all, about 5,500 compounds went through this assay and about 2,000 (36%) were called active. Another 18% or so got no clear call; they are omitted. Rule as the data show it: active = normalized growth mostly below about 0.91 (no sharp cut-off); inconclusive = no clear call, values can overlap the other calls; inactive = mostly above about 0.92. The list shows a part of the results.

Experiment: chemical genetic growth profiling, strain panel (AID 1159580);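 also: tested at 20 µM; growth read once vehicle control cultures reached saturation at 30 °C; 1 = growth at the plate median or of vehicle wells; lower values mean less growth of the strain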
Settings: S. cerevisiae deletion strains, growth OD

Measured: normalized growth

Clc1ccc(COC(Cn2ccnc2)c2ccc(Cl)cc2Cl)cc1 (stereo not given)
active: locus YAL013W, strain DEP1, hits give low values 0.0557 | locus YAL021C, strain ccr4, hits give low values 0.0668 | locus YAL026C, strain drs2, hits give low values 0.0618 | locus YAL030W, strain snc1, hits give low values 0.0554 | locus YBL061C, strain skt5, hits give low values 0.0644 | locus YBR009C, strain hhf1, hits give low values 0.0597 | locus YBR021W, strain FUR4, hits give low values 0.086 | locus YBR023C, strain chs3, hits give low values 0.0622 | locus YBR171W, strain sec66, hits give low values 0.0758 | locus YBR229C, strain ROT2, hits give low values 0.0463 | locus YBR231C, strain swc5, hits give low values 0.0645 | locus YBR279W, strain paf1, hits give low values 0.0619 | locus YCL011C, strain gbp2, hits give low values 0.0566 | locus YCL016C, strain dcc1, hits give low values 0.0644 | locus YCL029C, strain bik1, hits give low values 0.06 | locus YCL061C, strain MRC1, hits give low values 0.0624 | locus YCL069W, strain vba3, hits give low values 0.0606 | locus YCR088W, strain abp1, hits give low values 0.0621 | locus YDL005C, strain med2, hits give low values 0.0718 | locus YDL035C, strain GPR1, hits give low values 0.0503 | locus YDL040C, strain nat1, hits give low values 0.0573 | locus YDL074C, strain BRE1, hits give low values 0.0774 | locus YDL101C, strain DUN1, hits give low values 0.055 | locus YDL134C, strain PPH21, hits give low values 0.0501 | locus YDL185W, strain tfp1, hits give low values 0.0607 | locus YDL192W, strain arf1, hits give low values 0.0606 | locus YDR001C, strain nth1, hits give low values 0.0586 | locus YDR069C, strain doa4, hits give low values 0.0605 | locus YDR101C, strain arx1, hits give low values 0.0571 | locus YDR137W, strain rgp1, hits give low values 0.093 | locus YDR150W, strain NUM1, hits give low values 0.055 | locus YDR159W, strain sac3, hits give low values 0.0898 | locus YDR162C, strain NBP2, hits give low values 0.0476 | locus YDR195W, strain ref2 0.131 | locus YDR297W, strain sur2, hits give low values 0.0541 | locus YDR318W, strain mcm21, hits give low values 0.061 | locus YDR334W, strain swr1, hits give low values 0.0622 | locus YDR335W, strain msn5, hits give low values 0.0604 | locus YDR388W, hits give low values 0.0583 | locus YDR392W, strain spt3, hits give low values 0.0764 | locus YDR502C, strain sam2, hits give low values 0.0603 | locus YEL003W, strain gim4, hits give low values 0.0531 | locus YEL037C, strain rad23, hits give low values 0.0573 | locus YEL061C, strain CIN8 (second series), hits give low values 0.0612 | locus YEL061C, strain CIN8, hits give low values 0.0491 | locus YER015W, strain faa2, hits give low values 0.0598 | locus YER016W, strain bim1, hits give low values 0.0634 | locus YER110C, hits give low values 0.0724 | locus YER111C, strain swi4, hits give low values 0.0738 | locus YER155C, strain BEM2 (second series), hits give low values 0.0963 | locus YER155C, strain BEM2, hits give low values 0.0618 | locus YER167W, strain BCK2, hits give low values 0.0498 | locus YFR010W, strain ubp6, hits give low values 0.0675 | locus YGL078C, strain dbp3, hits give low values 0.0728 | locus YGL086W, strain mad1, hits give low values 0.0553 | locus YGL167C, strain pmr1, hits give low values 0.0771 | locus YGL173C, strain kem1, hits give low values 0.0703 | locus YGL227W, strain vid30, hits give low values 0.0629 | locus YGL240W, strain doc1, hits give low values 0.089 | locus YGL248W, strain PDE1, hits give low values 0.046 | locus YGL253W, strain hxk2, hits give low values 0.0531 | locus YGR135W, strain pre9, hits give low values 0.0589 | locus YGR229C, strain SMI1, hits give low values 0.0609 | locus YGR252W, strain gcn5, hits give low values 0.114 | locus YHR013C, strain ard1, hits give low values 0.0983 | locus YHR027C, strain rpn1, hits give low values 0.0623 | locus YHR030C, strain SLT2, hits give low values 0.0501 and 0.104 | locus YHR079C, strain IRE1 (second series), hits give low values 0.058 | locus YHR079C, strain IRE1, hits give low values 0.114 | locus YHR094C, strain hxt1, hits give low values 0.0575 | locus YHR129C, strain ARP1, hits give low values 0.0576 | locus YHR142W, strain chs7, hits give low values 0.0716 | locus YHR200W, strain rpn10, hits give low values 0.0591 | locus YIL066C, strain RNR3, hits give low values 0.143 | locus YIL073C, strain SPO22, hits give low values 0.1 | locus YIL125W, strain kgd1, hits give low values 0.0707 | locus YIR030C, strain dcg1, hits give low values 0.0577 | locus YJL092W, strain hpr5, hits give low values 0.0592 | locus YJL095W, strain BCK1 (second series), hits give low values 0.0566 | locus YJL095W, strain BCK1, hits give low values 0.0581 and 0.1 | locus YJL115W, strain asf1, hits give low values 0.0714 | locus YJL129C, strain trk1, hits give low values 0.0943 | locus YJL134W, strain LCB3, hits give low values 0.048 | locus YJL154C, strain vps35, hits give low values 0.0599 | locus YJL164C, strain tpk1, hits give low values 0.0592 | locus YJL166W, strain qcr8, hits give low values 0.0601 | locus YJL168C, strain set2, hits give low values 0.0595 | locus YJL187C, strain SWE1 (second series), hits give low values 0.0469 | locus YJL187C, strain SWE1, hits give low values 0.058 | locus YJR043C, strain POL32, hits give low values 0.0638
